Assay [1] can be described thus: compounds binding Alexa647 anti-His antibody – biochemical, small-molecule microarray, 635 nm fluorescence, artefact control for SMM control protein annotation, primary screen (AID 1128).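 Further: score merges feature fluorescence with signal-to-noise for each printed compound spot.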 The note with it: higher = more signal.
Assay [2] deals with Human papillomavirus type 1a E7 protein (residues 1-88). Description: HPV1a E7 small-molecule binders, primary screen, biochemical, small-molecule microarray, residues 1-88, 635 nm (AID 1129). The note with it: small-molecule microarray binding, fluorescence 635 nm; higher = more signal.
Assay [3] concerns the target Focal adhesion kinase 1 (Homo sapiens) (UniProt Q05397). The experiment in a line: PTK2 protein binding on printed compound slides – biochemical, small-molecule microarray, 635/667 nm fluorescence, BSA, DTT, primary screen (AID 1130).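 Further: composite of spot emission at 667 nm and signal to noise over triplicate slides.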 The note with it: 635 nm fluorescence, higher = more signal.
In assay [4] the test system is Fibrinogen (Alexa647-labelled). The experiment in a line: Alexa647-fibrinogen binding to printed small molecules – biochemical, small-molecule microarray, 635/667 nm fluorescence, artefact control for SMM control-protein annotation, profiling panel (AID 1131).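 Further: z-score merges 667 nm fluorescence with per-spot signal-to-noise over triplicate slides.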 The note with it: fibrinogen-A647 binding fluorescence, higher = more signal.
The target in assay [5] is Follistatin (Homo sapiens) (UniProt P19883). Description: FST protein binding to printed compounds – biochemical, small-molecule microarray, 635/667 nm fluorescence, primary screen (AID 1132). The following applies: 635 nm fluorescence, higher = more signal.
The target of assay [6] is Fibroblast growth factor 2 (Homo sapiens) (UniProt P09038). Description: basic fibroblast growth factor binding to printed compounds – biochemical, small-molecule microarray, 635/667 nm fluorescence, primary screen (AID 1133). The note with it: FGF2, fluorescence 635/667, higher = more signal.
Assay [7] is described as follows: JC-1 mitochondrial potential readout, lung cancer cells – cell-based, A549, JC-1 fluorescence, basal, 24 h, 100 nL, profiling panel (AID 1138).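 Further: A549 lung adenocarcinoma cells under basal conditions with no added stimulus; test concentration not given here.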 The following applies: higher = more signal.
In a further assay the test system is Lefty1. The experiment in a line: Lefty1 protein binding to printed compounds – biochemical, small-molecule microarray, 635/667 nm fluorescence, primary screen (AID 1139). The following applies: fluorescence 635/667, higher = more signal.
Assay [8] relates to wheat germ agglutinin (Triticum aestivum), Alexa647-labelled. Description: Alexa647-WGA lectin binding to printed small molecules – biochemical, small-molecule microarray, 635/667 nm fluorescence, artefact control for SMM control-protein annotation, profiling panel (AID 1140).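 Further: score merges 667 nm feature emission with signal to noise over triplicate slides.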 The following applies: WGA-A647 binding, 635 nm fluorescence, higher = more signal.
The target of assay [9] is Luciferin 4-monooxygenase (Photinus pyralis) (UniProt P08659). Description: inhibition of purified Photinus pyralis luciferase – biochemical, luminescence, purified enzyme, 2006 set, primary screen (AID 1141).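 Further: cell-free assay with purified firefly luciferase at 100 ng per well in PBS; test concentration not given here.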 The note with it: purified firefly luciferase, SteadyGlo luminescence, 30 min; higher = more signal, called active from +8 up or from −8 down.
Assay [10] concerns Wnt5a (protein binding on small-molecule microarray). The experiment in a line: small molecules binding Wnt5a protein – biophysical, small-molecule microarray, 635/667 nm fluorescence, primary screen (AID 1142).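 Further: fluorescence read at 667 nm with signal to noise per printed feature.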 The following applies: 635 nm fluorescence, higher = more signal.
Assay [11] can be described thus: ATP-based viability of Huh7 replicon cells – cell-based, CellTiter-Glo luminescence, basal, 48 h, cytotoxicity control for HCV replication inhibitor project, primary screen (AID 1143).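 Further: Huh7 hepatoma cells carrying a hepatitis C replication reporter with no stimulus; test concentration not given here.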 The following applies: higher = more signal, called active from +8 up or from −8 down. On the technique in general: A replicon is a self-replicating genome or part of one, used to study replication in cells.

Assay [12] can be described thus: Pseudomonas biofilm growth suppression – PAO1 strain, BacTiter-Glo luminescence, LB-PBS, primary screen (AID 1144). The following applies: P. aeruginosa PAO1 biofilm, 12 h, higher = more signal.
Assay [13] in a line: basal CRE-LacZ reporter activity in PC12 – cell-based, unstimulated, primary screen (AID 1145). The following applies: no forskolin, luminescence, 4.5 h, higher = more signal, called active from +8 up or from −8 down.
Assay [14] in a line: forskolin-driven CRE-LacZ activity in PC12 – cell-based, CRE-LacZ reporter, forskolin-stimulated, primary screen (AID 1146).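 Further: PC12 cells with 6xCRE LacZ reporter stimulated by forskolin 10 µM; beta-galactosidase reporter signal reflecting CREB driven transcription.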 The following applies: luminescence, 4.5 h, higher = more signal, called active from +8 up or from −8 down.
For assay [15], the target named is Streptavidin (Streptomyces avidinii) (UniProt P22629). The experiment in a line: compounds binding control protein streptavidin – biophysical, small-molecule microarray, 635/667 nm fluorescence, artefact control for SMM compound annotation, primary screen (AID 1147).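 Further: signal reflects streptavidin binding to arrayed compounds as a control protein.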 The following applies: higher = more signal.
A short description of assay [16]: probe aInhba binding on compound microarray – biochemical, small-molecule microarray, 635/667 nm fluorescence, primary screen (AID 1148).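 Further: score merges 667nm spot fluorescence with signal-to-noise for antibody binding to printed compounds.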 The note with it: higher = more signal.
Assay [17] concerns the target Torsin-1A (Homo sapiens) (UniProt O14656). The experiment in a line: TOR1A wild-type binding on microarray – cell lysate, small-molecule microarray, lysate, 635/667 nm, primary screen (AID 1149). The note with it: COS7 hTOR1A-WT lysate, 635 nm fluorescence, higher = more signal.
Assay [18] has the same target. The experiment in a line: torsin A mutant lysate binding on microarrays – cell lysate, small-molecule microarray, COS7 lysate, 635/667 nm fluorescence, primary screen (AID 1150).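 Further: score pools 667 nm emission and signal to noise measuring lysate protein binding.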 The note with it: COS7 hTOR1A mutant lysate, 635 nm fluorescence, higher = more signal.
Assay [19] relates to Sonic hedgehog protein (Shh). Description: Sonic hedgehog microarray binding compounds – biochemical, small-molecule microarray, 635/667 nm fluorescence, primary screen (AID 1151).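 Further: Shh protein binding to compounds spotted on small-molecule microarray slides; score combines spot fluorescence intensity with signal-to-noise across triplicate slides.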 The note with it: 635 nm fluorescence, higher = more signal.

Molecules are shown by their SMILES. The source made the active and inactive calls. Unless noted, how the calls were made is not given here.

Chain of Focal adhesion kinase 1 (Homo sapiens) (Q05397 whole entry, looked up): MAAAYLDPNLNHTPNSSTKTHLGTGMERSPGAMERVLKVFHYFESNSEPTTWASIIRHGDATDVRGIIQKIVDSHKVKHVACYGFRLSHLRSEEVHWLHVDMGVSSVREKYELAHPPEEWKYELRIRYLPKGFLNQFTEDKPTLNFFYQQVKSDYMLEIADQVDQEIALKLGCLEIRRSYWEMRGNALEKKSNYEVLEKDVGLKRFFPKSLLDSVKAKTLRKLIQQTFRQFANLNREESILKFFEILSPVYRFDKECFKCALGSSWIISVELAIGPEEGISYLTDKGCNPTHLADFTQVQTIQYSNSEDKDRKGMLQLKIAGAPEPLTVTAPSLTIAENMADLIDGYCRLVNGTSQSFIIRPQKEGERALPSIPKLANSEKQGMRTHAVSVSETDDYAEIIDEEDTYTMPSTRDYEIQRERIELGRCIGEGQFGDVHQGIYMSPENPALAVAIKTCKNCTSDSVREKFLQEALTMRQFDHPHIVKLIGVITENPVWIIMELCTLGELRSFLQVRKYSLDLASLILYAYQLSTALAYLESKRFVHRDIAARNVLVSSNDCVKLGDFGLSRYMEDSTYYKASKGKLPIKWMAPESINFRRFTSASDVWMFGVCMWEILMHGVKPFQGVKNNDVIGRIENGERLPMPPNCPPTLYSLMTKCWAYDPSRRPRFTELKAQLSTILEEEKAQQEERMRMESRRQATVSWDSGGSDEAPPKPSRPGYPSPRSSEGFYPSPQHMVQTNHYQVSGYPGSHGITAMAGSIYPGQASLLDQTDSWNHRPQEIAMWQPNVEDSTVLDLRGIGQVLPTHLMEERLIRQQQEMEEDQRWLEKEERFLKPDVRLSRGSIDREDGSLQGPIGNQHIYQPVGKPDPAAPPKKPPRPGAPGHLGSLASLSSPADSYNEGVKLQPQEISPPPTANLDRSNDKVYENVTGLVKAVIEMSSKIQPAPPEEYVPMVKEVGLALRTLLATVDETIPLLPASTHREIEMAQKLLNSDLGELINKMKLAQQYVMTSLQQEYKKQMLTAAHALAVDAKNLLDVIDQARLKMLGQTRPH
Chain of Follistatin (Homo sapiens) (P19883 whole entry, looked up): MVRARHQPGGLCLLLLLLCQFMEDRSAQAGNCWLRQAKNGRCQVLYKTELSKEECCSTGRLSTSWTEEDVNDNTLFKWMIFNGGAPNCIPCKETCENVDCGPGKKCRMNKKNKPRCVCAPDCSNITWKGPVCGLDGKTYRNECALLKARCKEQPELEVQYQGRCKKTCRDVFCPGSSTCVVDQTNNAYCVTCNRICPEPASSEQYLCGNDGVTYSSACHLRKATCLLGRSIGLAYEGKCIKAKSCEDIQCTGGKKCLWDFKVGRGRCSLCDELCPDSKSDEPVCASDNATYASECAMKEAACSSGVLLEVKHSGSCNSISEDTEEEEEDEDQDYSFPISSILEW
Chain of Streptavidin (Streptomyces avidinii) (P22629 whole entry, looked up): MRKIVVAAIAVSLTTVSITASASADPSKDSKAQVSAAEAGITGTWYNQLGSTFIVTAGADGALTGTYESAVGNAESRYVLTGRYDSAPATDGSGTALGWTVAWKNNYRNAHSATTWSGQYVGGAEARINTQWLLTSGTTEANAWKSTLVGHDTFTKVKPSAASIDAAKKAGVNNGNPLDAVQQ
Chain of Fibroblast growth factor 2 (Homo sapiens) (P09038 whole entry, looked up): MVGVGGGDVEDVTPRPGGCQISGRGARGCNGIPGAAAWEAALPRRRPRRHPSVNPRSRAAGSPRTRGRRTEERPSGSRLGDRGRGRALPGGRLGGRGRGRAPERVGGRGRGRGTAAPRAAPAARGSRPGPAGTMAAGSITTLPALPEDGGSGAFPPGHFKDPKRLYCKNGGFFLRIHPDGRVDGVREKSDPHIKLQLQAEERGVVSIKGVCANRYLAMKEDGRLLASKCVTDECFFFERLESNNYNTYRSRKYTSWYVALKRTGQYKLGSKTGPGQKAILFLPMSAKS
Chain of Torsin-1A (Homo sapiens) (O14656 whole entry, looked up): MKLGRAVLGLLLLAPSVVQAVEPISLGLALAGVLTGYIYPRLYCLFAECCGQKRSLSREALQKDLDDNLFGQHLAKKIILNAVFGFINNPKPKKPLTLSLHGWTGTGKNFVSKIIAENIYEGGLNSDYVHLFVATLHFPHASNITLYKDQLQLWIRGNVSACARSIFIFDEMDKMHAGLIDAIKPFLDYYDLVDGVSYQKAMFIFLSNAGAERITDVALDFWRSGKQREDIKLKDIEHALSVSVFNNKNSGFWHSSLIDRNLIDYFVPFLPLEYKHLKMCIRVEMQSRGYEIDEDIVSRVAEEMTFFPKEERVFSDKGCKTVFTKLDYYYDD
Chain of Luciferin 4-monooxygenase (Photinus pyralis) (P08659 whole entry, looked up): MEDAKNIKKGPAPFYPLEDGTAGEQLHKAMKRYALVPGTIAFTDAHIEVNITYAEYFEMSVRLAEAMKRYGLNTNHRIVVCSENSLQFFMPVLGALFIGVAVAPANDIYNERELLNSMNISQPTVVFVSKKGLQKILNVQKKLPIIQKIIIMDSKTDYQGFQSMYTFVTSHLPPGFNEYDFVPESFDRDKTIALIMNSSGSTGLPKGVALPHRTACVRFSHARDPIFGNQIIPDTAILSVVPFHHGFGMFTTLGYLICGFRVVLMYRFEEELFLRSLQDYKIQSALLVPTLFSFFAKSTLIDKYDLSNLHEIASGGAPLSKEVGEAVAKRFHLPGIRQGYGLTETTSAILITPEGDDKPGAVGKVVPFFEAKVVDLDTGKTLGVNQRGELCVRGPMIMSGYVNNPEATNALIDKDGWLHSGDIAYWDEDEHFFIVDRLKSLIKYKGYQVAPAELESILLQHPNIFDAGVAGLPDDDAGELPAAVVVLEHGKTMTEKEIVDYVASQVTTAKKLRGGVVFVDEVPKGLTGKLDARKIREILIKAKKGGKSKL

On to `O=C1N(CCS(=O)(=O)c2ccccc2)c2ccccc2C[C@@]12COC(c1ccc(OCCCO)cc1)=N2`, for which the composite z-score in assay [1] was 2.83; in assay [2], 1.25; in assay [3], 1.16; in assay [4], 0.962; in assay [5] it was 1.28; in assay [6], 0.87. Also, the composite z-score was 0.222 in the assay on Lefty1; 0.611 in assay [8]; 0.576 in [10]; 0.906 in assay [15]; 0.362 in assay [16]; 0.784 in the assay with Torsin-1A (Homo sapiens) [17]. For the same molecule, the composite z-score in the assay with Torsin-1A (Homo sapiens) [18] came out at 0.967; in assay [19], 0.534. Moreover, the z-score in assay [7] is -0.0718; in assay [9], -1.63 (inactive); in assay [11], -1.46 (inactive); in assay [12] it was 0.261 (inactive); in assay [13] it was 0.218 (inactive); in [14], -0.151 (inactive).

Take `CN(C)C(=O)[C@]1(CCC(=O)OC(C)(C)C)N=C(c2ccc(OCCCO)cc2)O[C@@H]1c1ccccc1N=[N+]=[N-]`: the composite z-score was determined as 0.128 in assay [1]; 1.3 in [2]; 0.383 in assay [3]; 0.996 in assay [4]; 1.25 in assay [5]; 0.347 in assay [6]. For the same molecule, the composite z-score was -0.037 with Lefty1; 1.15 in assay [8]; 0.928 in assay [10]; 1.38 in assay [15]; 0.105 in [16]; 1.62 with Torsin-1A (Homo sapiens) [17]. Also, the values for the composite z-score (with Torsin-1A (Homo sapiens) [18]; in [19]) were 2.11 and -0.149, respectively. Also, the z-score in assay [7] was 0.752; in assay [9], -7.84 (inactive); in assay [11], -1.61 (inactive); in assay [12], 0.878 (inactive); in [13] it was 0.988 (inactive); in [14], 0.0155 (inactive).

Turning to `CCN(CC)c1ccc(N2CC=CC34O[C@@H]5C=CCCOC(=O)C5[C@H]3C(=O)N(CCCCCO)[C@@H]4C2=O)cc1` (stereo not given in full), the composite z-score in assay [1] is 0.0436; in assay [2], -0.513; in assay [3] it was -0.172; in [4] it was -0.471; in assay [5], -0.0495; in assay [6], -0.304. Further, the composite z-score in the assay with Lefty1 was -0.0412; in [8], 0.169; in assay [10], 0.0385; in assay [15], -0.45; in assay [16] it was 0.0173; with Torsin-1A (Homo sapiens) [17], 0.846. Besides, the composite z-score with Torsin-1A (Homo sapiens) [18] is 0.307; in [19] it was 0.16. Besides, the z-score in assay [7] was 2.56; in [9] it was -1.29 (inactive); in assay [11], -0.484 (inactive); in [12] it was -0.947 (inactive); in [13], 0.593 (inactive); in assay [14], -0.686 (inactive).

As to `C=CCNC(=O)[C@@H]1[C@H]2C(=O)O[C@H](c3ccccc3)[C@H](c3ccccc3)N2[C@H](c2ccc(O)cc2)[C@@]12C(=O)N(C(=O)OCCOC)c1ccccc12`, the composite z-score in assay [1] is 1.92; in assay [2], 1.21; in assay [3], 0.419; in assay [4], 0.945; in assay [5], 0.714; in assay [6], -0.145. For the same molecule, the composite z-score in the assay with Lefty1 is 0.522; in [8], 0.795; in [10] it was 0.0795; in [15], 1.56; in [16] it was -0.0375; with Torsin-1A (Homo sapiens) [17] it was 0.677. In addition, the composite z-score with Torsin-1A (Homo sapiens) [18] was 0.76; in assay [19] it was 0.951. Also, the z-score in assay [7] was -0.595; in [9], -0.355 (inactive); in assay [11] it was -4.99 (inactive); in [12] it was -0.848 (inactive); in assay [13] it was 1.04 (inactive); in assay [14], -0.0406 (inactive).

Turning to `CCCCCN1CC=CC23O[C@@H]4C=CCOC(=O)[C@@H]4[C@H]2C(=O)N(CCCO)[C@@H]3C1=O` (stereo not given in full), the composite z-score in [1] was 1.5; in [2], 0.789; in assay [3] it was 0.532; in [4] it was -1.05; in assay [5] it was 0.105; in assay [6], -0.128. Further, the composite z-score is 0.632 with Lefty1; -0.895 in assay [8]; -0.465 in assay [10]; -0.866 in assay [15]; -0.208 in [16]; 2.03 with Torsin-1A (Homo sapiens) [17]. Also, the composite z-score in the assay with Torsin-1A (Homo sapiens) [18] was 2.31; in assay [19] it was 1.25. Besides, the z-score in assay [7] was -0.483; in [9], -0.0247 (inactive); in assay [11] it was -2.93 (inactive); in assay [12], -1.87 (inactive); in assay [13] it was -1.85 (inactive); in [14] it was -0.771 (inactive).

The values above are taken from PubChem BioAssay.
